Assay results published in the supplement of paper PMC7801607.

Experiments:
CHO = test: % viability of CHO cells (MTT); higher = less toxic; conditions: 48 h
Procedure, shortened: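 CHO cells were seeded at 10^6 cells/well in 200 µL and left overnight to attach. The medium was then replaced with fresh medium containing compound at 2 or 20 µM for 48 h. Survival was read colorimetrically with the tetrazolium (MTT) assay. Percent viability was expressed relative to untreated cells.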

HepG2-A16-CD81 = test: % inhibition of HepG2 viability (CellTiter-Glo); higher = more toxic; conditions: 5 µM
[1] = test system: Plasmodium falciparum NF54 stage IV/V gametocytes; test: % inhibition of gametocyte viability (PrestoBlue); higher = more inhibition; conditions: 48 h
Procedure, shortened: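 Stage IV/V NF54 gametocytes (2% gametocytaemia, 5% haematocrit, 100 µL/well) were exposed to compound at 1 or 5 µM. Incubation was 48 h at 37 °C, stationary and hypoxic, followed by 10 µL PrestoBlue for 2 h. Fluorescence at 612 nm was read on 70 µL of transferred supernatant. Percent inhibition of gametocyte viability was normalised to DMSO and kill controls from a single run.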

[2] = test system: Plasmodium falciparum NF54 asexual blood stage; test: % inhibition of asexual blood stage proliferation (pLDH); higher = more inhibition; conditions: 72 h
Procedure, shortened: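 Plasmodium falciparum NF54 ring-stage cultures (1% haematocrit, 2% parasitaemia) were exposed to compound at 2 or 20 µM in 96-well plates. Incubation was 72 h at 37 °C under 4% CO2, 3% O2 and 93% N2. Survival was read colorimetrically at 620 nm with the parasite lactate dehydrogenase assay. Percent inhibition of asexual proliferation was normalised to DMSO and kill controls, and the screen was run on two separate occasions.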

[3] = test system: Plasmodium falciparum NF54 stage IV/V gametocytes; test: % inhibition of gametocyte viability (ATP bioluminescence); higher = more inhibition; conditions: 24 h
Procedure, shortened: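 In 96-well plates, compound at 1 or 5 µM was added to 30,000 density-gradient-enriched stage IV/V NF54 gametocytes per well and incubated for 24 h at 37 °C. ATP readout used the Promega BacTiter Glo bioluminescence system. Percent inhibition of gametocyte viability comes from a single run, normalised to control wells.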

[4] = test system: Plasmodium falciparum NF54 stage IV/V gametocytes; test: % inhibition of gametocyte viability (luciferase reporter); higher = more inhibition; conditions: 48 h
Procedure, shortened: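 Percent inhibition was normalised to controls from a single run. Stage IV/V gametocytes of the NF54-Pfs16-GFP-Luc line, at 2% gametocytaemia and 2% haematocrit, were exposed to compound at 1 or 5 µM for 48 h at 37 °C under stationary, hypoxic conditions. Luminescence was then read from 30 µL lysate mixed with 30 µL Promega luciferin substrate on a GloMax-Multi+ reader with 10 s integration.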

[5] = test system: Plasmodium berghei ANKA liver stage in HepG2-A16-CD81; test: % inhibition of liver stage parasite viability (luciferase); higher = more inhibition; conditions: 5 µM; 48 h
Description: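 Single-concentration screen of the MMV Pandemic Response Box. P. falciparum NF54 asexual blood stages: pLDH assay, 72 h at 37 °C, 2 and 20 µM, n=2. Stage IV/V gametocytes (NF54): luciferase reporter (NF54-Pfs16-GFP-Luc, 48 h), ATP bioluminescence (24 h) and PrestoBlue (48 h) at 1 and 5 µM, n=1. P. berghei liver stage (luciferase in HepG2-A16-CD81, 48 h post infection) at 5 µM, n=4. All normalised to DMSO and kill controls as % inhibition.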
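Throughout, for % inhibition of HepG2 viability (CellTiter-Glo): HepG2-A16-CD81 hepatoma cells plated as in the liver-stage assay but without sporozoites, with DMSO wells as negative and 25 µM puromycin as positive control.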

Row | SMILES | % viability of CHO cells (CHO; 2 µM) | % viability of CHO cells (CHO; 20 µM) | % inhibition of HepG2 viability (HepG2-A16-CD81) | % inhibition of gametocyte viability ([1]; 1 µM) | % inhibition of gametocyte viability ([1]; 5 µM) | % inhibition of asexual blood stage proliferation ([2]; 2 µM) | % inhibition of asexual blood stage proliferation ([2]; 20 µM) | % inhibition of gametocyte viability ([3]; 1 µM) | % inhibition of gametocyte viability ([3]; 5 µM) | % inhibition of gametocyte viability ([4]; 1 µM) | % inhibition of gametocyte viability ([4]; 5 µM) | % inhibition of liver stage parasite viability [5]
1 | C[C@H](NC(=O)C(=O)Nc1ccccc1C(C)(C)C)C(=O)N[C@@H](CC(=O)O)C(=O)COc1c(F)c(F)cc(F)c1F | 113% | 63.6% | 0.382% | < 0% | < 0% | 31.7% | 46.9% | < 0% | < 0% | 1.5% | 2.48% | 5.8%
2 | O=C(c1nc2c(C(F)(F)F)cc(C3CC3)cn2c1Cl)N1CCN([C@H]2CC[C@H](O)CC2)C(=O)C1 | 100% | 116% | 0.895% | 28.7% | 6.18% | 14.7% | 46.1% | 10.1% | 1.45% | 3.76% | < 0% | 16.9%
3 | CC(=O)O[C@H]1C[C@@]2(C)[C@@H](C[C@@H](O)[C@H]3[C@@]4(C)CC[C@@H](O)[C@@H](C)[C@@H]4CC[C@@]32C)/C1=C(\CCC=C(C)C)C(=O)O | 108% | 97.1% | -0.207% | < 0% | 2% | 1.38% | 9.02% | < 0% | < 0% | < 0% | < 0% | 36.2%
4 | CCc1nc(N)nc(N)c1C#CCc1ccccc1 | 105% | 92.5% | 5.43% | 1.8% | < 0% | 66% | 97.2% | < 0% | < 0% | 5.41% | < 0% | 76.9%
5 | O=c1nc(N2CCN(CC3CCCCC3)CC2)sc2c([N+](=O)[O-])cc(C(F)(F)F)cc12 | 95.8% | 112% | 7.83% | < 0% | 4.32% | 37% | 107% | < 0% | < 0% | 8.82% | < 0% | 33.1%
6 | Cn1cc(NC(=O)c2cc(NC(=O)c3ccc(/C=C/c4cnc5ccccc5c4)cc3)cn2C)cc1C(=O)NCCN1CCOCC1 | 34.6% | 14.9% | -5.82% | 18.3% | 55.1% | 68.7% | 94% | 22.3% | 15.5% | 64.1% | 67.1% | 85.8%
7 | Nc1cc(N)c2nc(-c3ccccc3)c(Nc3ccc(F)cc3)nc2c1 | 97.5% | 88.4% | 12.8% | < 0% | < 0% | 91% | 92.4% | < 0% | 19.7% | < 0% | < 0% | 43.9%
8 | OCCCCn1cnc2c(O)nc(NCc3ccc(Cl)c(Cl)c3)nc21 | 95.4% | 106% | 5.96% | < 0% | < 0% | 18.9% | 91.1% | < 0% | < 0% | < 0% | < 0% | 7.89%
9 | Nc1nc(N)c2c(Sc3ccccc3)cccc2n1 | 107% | 100% | 13.7% | < 0% | 4.25% | 47.8% | 77.9% | < 0% | 2.83% | < 0% | < 0% | 48.9%
